Where “and” joins values, the source holds several entries; their conditions need not be identical. Equal values may be shown once. Inconclusive results are not listed. Calls of active or inactive are those of the source. Calls follow the shape of the dose curve; as a rule, active = well fitted curve in the direction sought with a large enough effect; inconclusive = small, poorly fitted or top-dose-only effect, or another doubt; inactive = no such curve, though single readings can be large; an effect the other way counts as inactive or inconclusive.
Experiments:
[1] = Viability qHTS for spleen associated tyrosine kinase inhibitor (SYKi) naive MV4-11 cells (AID 1963823); also: nearly all actives have a fitted effect of over 40% in size; also: potency is read from the fitted curve at half-maximal effect
Procedure, shortened: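 SYK inhibitor-naive MV4-11 cells, 500 per well, exposed to compounds for 72 hr at 37 C, 5% CO2. Viability read as CellTiter-Glo luminescence after 10 min at room temperature.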

[2] = Viability qHTS for spleen associated tyrosine kinase inhibitor (SYKi) drug resistant MV4-11 cells (AID 1963824); also: nearly all actives have a fitted effect of over 35% in size; also: potency is read from the fitted curve at half-maximal effect
Procedure, shortened: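 CellTiter-Glo luminescence, read 10 min after reagent addition, reports viability after a 72 hr compound exposure. Cells are an MV4-11 line made resistant to SYK inhibition, seeded at 500 per well onto compound-containing plates.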

[3] = Quantitative highthroughput screen to assess conditional lethalithy of NOMO1 cells grown in RPMI1640 with untreated serum (RPMI+s) (AID 1963876); also: nearly all actives have a fitted effect of over 35% in size; also: potency is read from the fitted curve at half-maximal effect;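 as to Viability: 100% = DMSO wells and 0% = empty wells without cells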
Procedure, shortened: (§1)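 Each medium arm—HPLM with 10% dialyzed FBS, or RPMI1640 with 5 mM glucose and 10% untreated or dialyzed FBS—was screened against an 11-point, 3-fold compound titration for 48 h at 37 °C, with CellTiter-Glo luminescence as endpoint.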

[4] = Quantitative highthroughput screen to assess conditional lethalithy of NOMO1 cells grown in RPMI1640 with dialyzed fetal bovine serum (RPMI+ds) (AID 1963877);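 also: series mostly up to about 46 µM; 100% = DMSO control wells and 0% = empty wells; nearly all actives have a fitted effect of over 30% in size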
Procedure, shortened: as §1

[5] = Quantitative highthroughput screen to assess conditional lethalithy of NOMO1 cells grown in Human Plasma-Like Medium with dialyzed fetal bovine serum (HPLM+ds) (AID 1963878); also: nearly all actives have a fitted effect of over 35% in size; also: potency is read from the fitted curve at half-maximal effect;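 as to Viability: 100% = DMSO wells and 0% = empty wells on each plate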
Procedure, shortened: as §1

[6] = Quantitative highthroughput screen to assess conditional lethalithy of P12 Ichikawa cells grown in Human Plasma-Like Medium with dialyzed fetal bovine serum (HPLM+ds) (AID 1963879); details: Potency: viability; also: series mostly up to about 46 µM; nearly all actives have a fitted effect of over 35% in size
Procedure, shortened: as §1

[7] = Quantitative highthroughput screen to assess conditional lethalithy of P12 Ichikawa cells grown in RPMI1640 with dialyzed fetal bovine serum (RPMI+ds) (AID 1963880); details: Potency: P12-Ichikawa viability; also: nearly all actives have a fitted effect of over 35% in size; also: potency is read from the fitted curve at half-maximal effect;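 as to Viability: 100% = DMSO wells and 0% = empty wells on each plate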
Procedure, shortened: as §1

[8] = Quantitative highthroughput screen to assess conditional lethalithy of SEM cells grown in Human Plasma-Like Medium with dialyzed fetal bovine serum (HPLM+ds) (AID 1963882); also: nearly all actives have a fitted effect of over 35% in size; also: potency is read from the fitted curve at half-maximal effect; as to Viability: series mostly up to about 46 µM
Procedure, shortened: as §1

[9] = Quantitative highthroughput screen to assess conditional lethalithy of SEM cells grown in RPMI1640 with unreated serum (RPMI+s) (AID 1963883); also: nearly all actives have a fitted effect of over 35% in size; also: potency is read from the fitted curve at half-maximal effect;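 as to Viability: 100% = DMSO wells and 0% = empty wells without cells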
Procedure, shortened: as §1

[10] = Cellular viability qHTS for adrenocortical cancer (ACC) cell line SW-13 (AID 1963989); details: SW-13 ACC cells viability, CellTiter-Glo, 48 h; activity (max response): hits give low values; also: nearly all actives have a fitted effect of over 65% in size; also: potency is read from the fitted curve at half-maximal effect;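 as to activity (max response): cells grown in serum-free medium with ITS supplement; % is scaled to controls: 0 for no effect and ±100 for the full control effect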
Procedure, shortened: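 Viability was read as CellTiter-Glo luminescence after 48 h compound treatment (up to 46 uM final) of SW-13 cells grown serum-free; titration curves were fit with a four-parameter logistic model to give IC50 and efficacy.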

[11] = Cellular viability qHTS for adrenocortical cancer (ACC) cell line NCI-H295R (AID 1963990); also: nearly all actives have a fitted effect of over 60% in size; also: potency is read from the fitted curve at half-maximal effect
Procedure, shortened: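 CellTiter-Glo ATP luminescence, read 48 h after compound addition, measured viability of NCI-H295R adrenocortical cells grown serum-free with ITS. Final concentrations spanned up to 46 uM. Data normalized to DMSO and doxorubicin, fitted for IC50 and maximal response.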

[12] = Quantitative highthroughput screen to assess conditional lethalithy of P12 Ichikawa cells grown in RPMI1640 with untreated serum (RPMI+s) (AID 1963881); details: Potency: viability
Procedure, shortened: as §1

CC(C)(O)/C=C/C(=O)[C@](C)(O)[C@H]1[C@H](O)C[C@@]2(C)[C@@H]3CC=C4[C@@H](C=C(O)C(=O)C4(C)C)[C@]3(C)C(=O)C[C@]12C
active: Potency [1] 0.0596 µM | Potency [2] 0.0376 µM

COC1CC(O[C@H]2CC[C@@]3(C)C(=CCC4C3C(O)[C@@H](O)[C@]3(C)[C@@H](C(C)=O)CC[C@]43O)C2)OC(C)C1OC1CC(OC)C(OC2OC(C)C(O)C(O)C2O)C(C)O1 (some centres not stated)
inactive: viability (% of control) [1] 67.1% [at 9.25 µM] | viability, % of control [2] 103% [at 9.25 µM]

CC12Cc3cn[nH]c3C=C1CCC1C2CCC2(C)C1CCC2(C)O (configuration not stated)
active: Potency [1] 25.9 µM | Potency [2] 20.6 µM

COc1cc2cc(c1Cl)N(C)C(=O)C[C@H](OC(=O)C(C)C)[C@]1(C)O[C@@H]1[C@H](C)[C@@H]1C[C@@](O)(NC(=O)O1)[C@H](OC)/C=C/C=C(\C)C2
inactive: Potency [1] | Potency [2]

CCCCCCCCC(=O)NCc1ccc(O)c(OC)c1
inactive: Potency [1] | Potency [2]

CC[C@H]1/C=C\C=C/C[C@@H](C)[C@H](O)[C@@](C)(O)C(=O)[C@@H](C)[C@H](O)[C@@H](C)C(=O)[C@@H](C)[C@H](O)[C@@H](C)/C=C\C(=O)O[C@@H]2[C@H](C)[C@H](CC1)O[C@]1(CC[C@H](C)[C@H](C[C@@H](C)O)O1)[C@H]2C
active: Potency [1] 0.0092 µM | Potency [2] 0.0065 µM

C[C@]12CC[C@H](O)C[C@@H]1CC[C@@H]1[C@@H]2CC[C@]2(C)[C@@H](C3=CC(=O)OC3)CC[C@]12O
active: Potency [1] 3.21 µM | Potency [2] 2.55 µM

CCCCCOc1cc2c(cc1-c1cc(/C=C/C(=O)O)ccc1O)C(C)(C)CCC2(C)C
active: Potency [1] 20.6 µM | Potency [2] 23.1 µM

COC(=O)[C@@H](N)CCCN=C(N)N[N+](=O)[O-]
inactive: Potency [1] | Potency [2] | Potency [3] | Potency [4] | Potency [5] | Potency [6] | Potency [7] | Potency [8] | Potency [9] | activity (max response) [10] 6.1% | Potency [11]

COc1cc(OC)c(OC)cc1C=O
inactive: Potency [1] | Potency [2] | Potency [3] | Potency [4] | Potency [6] | Potency [8] | activity (max response) [10] 8.71%

COc1ccc(C(=O)c2c(C)n(CCN3CCOCC3)c3ccccc23)cc1
inactive: Potency [3] | Potency [4] | Potency [5] | Potency [6] | Potency [7] | Potency [8]
active: Potency [1] 26.6 µM | Potency [2] 16.6 µM | Potency [11] 14.6 µM

CC1=C(O)C(=O)C=C2C1=CC=C1[C@@]2(C)CC[C@@]2(C)[C@@H]3C[C@](C)(C(=O)O)CC[C@]3(C)CC[C@]12C
active: Potency [1] 0.59 µM | Potency [2] 0.468 µM | Potency [3] 3.72 µM | Potency [7] 2.64 µM | Potency [8] 2.64 µM | Potency [9] 2.64 µM | Potency [10] 4.47 µM | Potency [11] 6.31 µM

CCCC[N+]1(C)[C@H]2CC(OC(=O)[C@H](CO)c3ccccc3)C[C@H]1[C@H]1O[C@H]12 (some centres not stated)
inactive: Potency [1] | Potency [2] | Potency [6] | Potency [7] | Potency [8] | activity (max response) [10] -1.99% | Potency [11]
active: Potency [3] 18.7 µM | Potency [5] 11.8 µM

Cc1cccc(C)c1NC(=O)CN1CCCC1=O
inactive: Potency [1] | Potency [2] | Potency [5] | Potency [7] | Potency [12] | Potency [8] | Potency [9]

COC[C@H]1OC(=O)c2coc3c2[C@@]1(C)C1=C(C3=O)C2CCC(=O)[C@@]2(C)C[C@H]1OC(C)=O (some centres not stated)
inactive: Potency [3] | Potency [6] | Potency [9]
active: Potency [1] 14.6 µM and 3.32 µM | Potency [2] 16.4 µM and 3.72 µM

Reference: PubChem BioAssay (NCATS)
